Laboratory results taken from publication PMC10812921, “Transcriptional Coactivator BOB1 (OBF1, OCA-B) Modulates the Specificity of DNA Recognition by the POU-Domain Factors OCT1 and OCT2 in a Monomeric Configuration”.

Key:
POU1 (OCT1 POU domain) = POU1 (OCT1 POU domain) (human, UniProt P14859 260-458); test: EMSA-SELEX-seq; no BOB1; 20 mM Tris-HCl pH 7.6, 140 mM NaCl, 10% glycerol, 0.5 mM EDTA, 0.05% Triton X-100, 0.1 mg/mL BSA, 0.1 mg/mL poly(dI-dC), 5 mM DTT, room temperature, 20 min; high values mean tight binding; settings: protein: recombinant; dsDNA, one strand shown
Summary of the method: (§1)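 In this selection, tagged POU-domain proteins from E. coli BL21, purified under denaturing conditions and renatured, were bound to a PCR-amplified double-stranded random 35-nt library with or without coactivator protein. Reactions held 30 ng protein, 300 ng library and, where used, 28 ng coactivator protein in 20 μL Tris–HCl pH 7.6 binding buffer for 20 min at RT. Complex bands were cut from native 6% PAGE, eluted and PCR-amplified over four rounds, then Illumina-sequenced, and binding preference is the percentage of sequenced 8-mers matching a motif pattern.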

POU2 (OCT2 POU domain) = target: T1, POU2 (OCT2 POU domain) (human, UniProt P09086 175-386); test: as above; settings: protein: recombinant; dsDNA, one strand shown
T1 sequence: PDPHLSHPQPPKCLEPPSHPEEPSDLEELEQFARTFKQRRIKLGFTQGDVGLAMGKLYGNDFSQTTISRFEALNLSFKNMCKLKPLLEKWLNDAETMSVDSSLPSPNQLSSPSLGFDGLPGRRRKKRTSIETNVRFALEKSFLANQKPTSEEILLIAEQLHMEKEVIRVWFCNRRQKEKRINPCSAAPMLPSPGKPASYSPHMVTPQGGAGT
Summary of the method: as §1

[1] = target: POU1 (OCT1 POU domain);BOB1 (OBF1, OCA-B) (human;human, UniProt P14859;Q16633 260-458;1-256, |); test: EMSA-SELEX-seq; with BOB1 (ternary complex band); 20 mM Tris-HCl pH 7.6, 140 mM NaCl, 10% glycerol, 0.5 mM EDTA, 0.05% Triton X-100, 0.1 mg/mL BSA, 0.1 mg/mL poly(dI-dC), 5 mM DTT, room temperature, 20 min; high values mean tight binding; settings: protein: recombinant;recombinant; copies: 1;1; dsDNA, one strand shown
Summary of the method: as §1

[2] = target: T2, POU2 (OCT2 POU domain);BOB1 (OBF1, OCA-B) (human;human, UniProt P09086;Q16633 175-386;1-256, |); test: as above; settings: protein: recombinant;recombinant; copies: 1;1; dsDNA, one strand shown
T2 sequence 1: T1 sequence
T2 sequence 2: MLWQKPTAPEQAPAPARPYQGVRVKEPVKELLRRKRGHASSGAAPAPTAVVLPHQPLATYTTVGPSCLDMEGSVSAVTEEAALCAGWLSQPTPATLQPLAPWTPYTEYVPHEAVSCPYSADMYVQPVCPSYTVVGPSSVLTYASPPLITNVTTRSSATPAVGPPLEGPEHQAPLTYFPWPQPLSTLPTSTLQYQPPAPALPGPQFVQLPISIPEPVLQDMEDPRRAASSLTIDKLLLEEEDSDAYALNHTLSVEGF
Summary of the method: as §1

POU1 (OCT1 POU domain), sequence (P14859 260-458): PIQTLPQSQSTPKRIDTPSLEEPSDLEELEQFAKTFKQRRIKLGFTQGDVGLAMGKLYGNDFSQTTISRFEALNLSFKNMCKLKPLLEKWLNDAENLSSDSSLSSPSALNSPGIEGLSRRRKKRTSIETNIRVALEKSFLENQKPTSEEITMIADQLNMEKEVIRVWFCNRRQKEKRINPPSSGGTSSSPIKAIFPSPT

Sequence	binding signal (POU1 (OCT1 POU domain))	binding signal (POU2 (OCT2 POU domain))	binding signal [1]	binding signal [2]
AGAGCAAA	0.0374 % of ANNNNAAN 8-mers	0.0293 % of ANNNNAAN 8-mers	0.0433 % of ANNNNAAN 8-mers	0.0413 % of ANNNNAAN 8-mers
ACGCAAAA	0.151 % of ANNNNAAN 8-mers	0.0944 % of ANNNNAAN 8-mers	0.277 % of ANNNNAAN 8-mers	0.157 % of ANNNNAAN 8-mers
AAGTGAAT	0.105 % of ANNNNAAN 8-mers	0.123 % of ANNNNAAN 8-mers	0.0796 % of ANNNNAAN 8-mers	0.0669 % of ANNNNAAN 8-mers
AGGCAAAC	0.0866 % of ANNNNAAN 8-mers	0.0512 % of ANNNNAAN 8-mers	0.157 % of ANNNNAAN 8-mers	0.0817 % of ANNNNAAN 8-mers
AATTTAAT	0.306 % of ANNNNAAN 8-mers	0.333 % of ANNNNAAN 8-mers	0.182 % of ANNNNAAN 8-mers	0.162 % of ANNNNAAN 8-mers
AGGGAAAG	0.194 % of ANNNNAAN 8-mers	0.136 % of ANNNNAAN 8-mers	0.222 % of ANNNNAAN 8-mers	0.142 % of ANNNNAAN 8-mers
AATGGAAG	0.101 % of ANNNNAAN 8-mers	0.076 % of ANNNNAAN 8-mers	0.0644 % of ANNNNAAN 8-mers	0.0792 % of ANNNNAAN 8-mers
ACGGTAAG	0.0351 % of ANNNNAAN 8-mers	0.0311 % of ANNNNAAN 8-mers	0.0359 % of ANNNNAAN 8-mers	0.0413 % of ANNNNAAN 8-mers
AGGCTAAC	0.013 % of ANNNNAAN 8-mers	0.023 % of ANNNNAAN 8-mers	0.0191 % of ANNNNAAN 8-mers	0.0223 % of ANNNNAAN 8-mers
ATTCCAAA	0.0481 % of ANNNNAAN 8-mers	0.0564 % of ANNNNAAN 8-mers	0.041 % of ANNNNAAN 8-mers	0.0578 % of ANNNNAAN 8-mers
AAGACAAC	0.0168 % of ANNNNAAN 8-mers	0.019 % of ANNNNAAN 8-mers	0.0195 % of ANNNNAAN 8-mers	0.0157 % of ANNNNAAN 8-mers
AGATTAAT	0.147 % of ANNNNAAN 8-mers	0.207 % of ANNNNAAN 8-mers	0.0901 % of ANNNNAAN 8-mers	0.106 % of ANNNNAAN 8-mers
AGGCCAAT	0.0339 % of ANNNNAAN 8-mers	0.0443 % of ANNNNAAN 8-mers	0.0316 % of ANNNNAAN 8-mers	0.0413 % of ANNNNAAN 8-mers
AAAGAAAG	0.0679 % of ANNNNAAN 8-mers	0.0719 % of ANNNNAAN 8-mers	0.08 % of ANNNNAAN 8-mers	0.0619 % of ANNNNAAN 8-mers
AGAAGAAT	0.0515 % of ANNNNAAN 8-mers	0.0737 % of ANNNNAAN 8-mers	0.0597 % of ANNNNAAN 8-mers	0.0603 % of ANNNNAAN 8-mers
AGAATAAG	0.0686 % of ANNNNAAN 8-mers	0.101 % of ANNNNAAN 8-mers	0.0527 % of ANNNNAAN 8-mers	0.0702 % of ANNNNAAN 8-mers
ATACCAAG	0.0252 % of ANNNNAAN 8-mers	0.0334 % of ANNNNAAN 8-mers	0.0238 % of ANNNNAAN 8-mers	0.0305 % of ANNNNAAN 8-mers
ATGGTAAT	1.27 % of ANNNNAAN 8-mers	1.28 % of ANNNNAAN 8-mers	0.202 % of ANNNNAAN 8-mers	0.219 % of ANNNNAAN 8-mers
AAAGCAAG	0.04 % of ANNNNAAN 8-mers	0.0368 % of ANNNNAAN 8-mers	0.0457 % of ANNNNAAN 8-mers	0.0421 % of ANNNNAAN 8-mers
AGTATAAG	0.0397 % of ANNNNAAN 8-mers	0.0587 % of ANNNNAAN 8-mers	0.041 % of ANNNNAAN 8-mers	0.0454 % of ANNNNAAN 8-mers
ACTATAAA	0.0439 % of ANNNNAAN 8-mers	0.0403 % of ANNNNAAN 8-mers	0.041 % of ANNNNAAN 8-mers	0.0421 % of ANNNNAAN 8-mers
AATCAAAA	0.122 % of ANNNNAAN 8-mers	0.099 % of ANNNNAAN 8-mers	0.142 % of ANNNNAAN 8-mers	0.0792 % of ANNNNAAN 8-mers
AAAAAAAT	0.13 % of ANNNNAAN 8-mers	0.12 % of ANNNNAAN 8-mers	0.152 % of ANNNNAAN 8-mers	0.12 % of ANNNNAAN 8-mers
ATCATAAC	0.0324 % of ANNNNAAN 8-mers	0.0374 % of ANNNNAAN 8-mers	0.023 % of ANNNNAAN 8-mers	0.0322 % of ANNNNAAN 8-mers
AGGGTAAG	0.0503 % of ANNNNAAN 8-mers	0.0541 % of ANNNNAAN 8-mers	0.0531 % of ANNNNAAN 8-mers	0.0776 % of ANNNNAAN 8-mers
ACGTGAAG	0.0259 % of ANNNNAAN 8-mers	0.0282 % of ANNNNAAN 8-mers	0.0258 % of ANNNNAAN 8-mers	0.0305 % of ANNNNAAN 8-mers
AATTGAAT	0.203 % of ANNNNAAN 8-mers	0.238 % of ANNNNAAN 8-mers	0.127 % of ANNNNAAN 8-mers	0.125 % of ANNNNAAN 8-mers
ACTAGAAG	0.0229 % of ANNNNAAN 8-mers	0.0316 % of ANNNNAAN 8-mers	0.03 % of ANNNNAAN 8-mers	0.0231 % of ANNNNAAN 8-mers
ATCCTAAT	0.0614 % of ANNNNAAN 8-mers	0.0944 % of ANNNNAAN 8-mers	0.0499 % of ANNNNAAN 8-mers	0.0693 % of ANNNNAAN 8-mers
AAGTAAAC	0.0477 % of ANNNNAAN 8-mers	0.0489 % of ANNNNAAN 8-mers	0.0535 % of ANNNNAAN 8-mers	0.0487 % of ANNNNAAN 8-mers
